Results published in the supplement of paper PMC7556523.

Tests used:
[1] = tested on: Sporothrix brasiliensis CBS 133006; assay: growth inhibition relative to untreated control; higher = more growth inhibition (more antifungal activity), active = 80 or more; extreme values may be limits of the assay; details: 1 µM; 48 h
Procedure, shortened: (§1)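 Before testing, the reference isolates were kept in brain heart infusion broth with 2% glucose at 36°C for 7 days to give yeast-form cells. These cells, at 1 x 10^5 CFU/ml, received library compounds at a final 1 μM and were held 48 h at 35°C in 5% CO2. Growth was checked by eye under an inverted light microscope and quantified spectrophotometrically in quadruplicate, and the value is percent growth inhibition versus untreated cells.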

[2] = tested on: Sporothrix schenckii ATCC 32286; assay: as above; details: 1 µM; 48 h
Procedure, shortened: as §1

Compound | growth inhibition [1] | growth inhibition [2]
Cc1cc2nc(NC(=O)C(C)(C)C)nc(Cl)c2n1Cc1ccc(Cl)cc1 | 14.8% (inactive) | 2.5% (inactive)
O=C(OCc1ccccc1)N1CCC(c2cc(-c3ccncc3)c(-c3ccc(F)cc3)[nH]2)CC1 | 5.25% (inactive) | 13.2% (inactive)
Cc1[nH]c2cc(F)cc(F)c2c(=O)c1-c1ccc(Oc2ccc(OC(F)(F)F)cc2)cc1 | 2.25% (inactive) | 9.5% (inactive)
Nc1ccc2ncnc(Nc3ccc(OCc4cccc(F)c4)c(Cl)c3)c2c1 | 12.8% (inactive) | 8.25% (inactive)
O=S(=O)(c1ccc(Cl)cc1)N1CCN(C(=S)NCc2ccco2)CC1 | 0% (inactive) | 12% (inactive)
CC(=O)OCC1OC([S-])C(OC(C)=O)C(OC(C)=O)C1OC(C)=O.CCP(CC)CC.[Au+] (stereo unspecified) | 25.5% (inactive) | 55% (inactive)
CN1CCCN(C(c2ccccc2)c2ccc(Cl)cc2)CC1 (stereo unspecified) | 6% (inactive) | 6.5% (inactive)
N=C(N)c1ccc(OCCCCCOc2ccc(C(=N)N)cc2)cc1 | 93.5% (active) | 72% (inactive)
Clc1cccc(C(c2ccc(CN3CCNCC3)cc2)n2ccnc2)c1 (stereo unspecified) | 3% (inactive) | 7% (inactive)
CC(C)(C(=O)Nc1ccc(F)cc1)n1cc(-c2ccccc2F)cn1 | 0% (inactive) | 11% (inactive)
CC(C)=CCC/C(C)=C/CNCCNC1C2CC3CC(C2)CC1C3 (stereo unspecified) | 44.2% (inactive) | 22.2% (inactive)
CS(=O)(=O)N1CCC(Cn2nc(Cc3cccc4ccccc34)c3c(N)ncnc32)CC1 | 11.2% (inactive) | 22% (inactive)
CNC1C(OC2C(OC3C(O)C(O)C(N=C(N)N)C(O)C3N=C(N)N)OC(C)C2(O)C=O)OC(CO)C(O)C1O (stereo unspecified) | 6% (inactive) | 0% (inactive)
COc1cccc(CC(=O)N2CCC(n3c(C)nc4ccc(F)cc43)CC2)c1 | 7.5% (inactive) | 6.25% (inactive)
O=C(CN1CCOCC1)Nc1ccc2ncnc(Nc3ccc(OCc4cccc(F)c4)c(Cl)c3)c2c1 | 8.25% (inactive) | 15.8% (inactive)
CC(=O)N(CCN(C(=O)c1ccc(F)cc1)c1ccccc1)c1ccccc1 | 13% (inactive) | 0% (inactive)
Nc1ncc(Br)cc1-c1nc2cc(Cl)cnc2[nH]1 | 12% (inactive) | 19.2% (inactive)
CCOc1ccccc1NC(C)C(=O)Nc1cc(C(F)(F)F)ccc1N1CCOCC1 (stereo unspecified) | 27.8% (inactive) | 0% (inactive)
Oc1c(I)cc(I)c2cccnc12 | 99.5% (active) | 94.5% (active)
CCn1cnc2c(Nc3cc(F)cc(F)c3)nc(C#N)nc21 | 13% (inactive) | 3.75% (inactive)
OCc1ccc(-c2cncc(Nc3cccc(Cl)c3)c2)cc1 | 25.5% (inactive) | 6.75% (inactive)
CCCCS(=O)(=O)Nc1ccc2cnn(C)c2c1 | 4.75% (inactive) | 1.75% (inactive)
c1ccc2c(c1)CN(CC1CC1)CC1(CCN(Cc3c[nH]c4cnccc34)CC1)O2 | 1.25% (inactive) | 0% (inactive)
COc1ccc(C2=NN(C3CCCCCC3)C(=O)C2(C)C)cc1OCCCCOc1ccc(-c2nn[nH]n2)cc1 | 6.25% (inactive) | 0% (inactive)
O=C(NCc1ccoc1)N1CCN(Cc2ccc3c(c2)OCO3)CC1 | 7.5% (inactive) | 6.25% (inactive)

Compound | growth inhibition [1] | growth inhibition [2]
N#Cc1nc(-c2ccccc2)oc1S(=O)(=O)c1ccc(Cl)cc1 | 48.8% (inactive) | 6.25% (inactive)
Cc1cccc(NC(=O)c2cc(S(=O)(=O)N(C)c3ccc(F)cc3)ccc2Cl)n1 | 4.25% (inactive) | 8.25% (inactive)
O=C(Nc1nc(-c2ccccn2)cs1)c1cncn1-c1ccccc1 | 17.5% (inactive) | 15.2% (inactive)
COc1ccc(-c2onc(C(F)(F)F)c2-c2ccc(Cl)cc2)c(O)c1 | 11.8% (inactive) | 6% (inactive)
Cc1cc(NCC(C)C)c2[nH]nc(-c3ccccc3)c2n1 | 4.5% (inactive) | 0.75% (inactive)
COC(=O)Nc1nc2cc(C(=O)c3ccccc3)ccc2[nH]1 | 3.75% (inactive) | 16% (inactive)
CC(C)(C)OC(=O)N1CCN(c2cc(-c3ccc(Oc4ccccc4)cc3)n[nH]2)CC1 | 10.5% (inactive) | 0% (inactive)
CCOc1ccc(-c2nc(CNCCc3ccc(F)cc3)cs2)cc1 | 3.75% (inactive) | 15.5% (inactive)
Brc1c(-c2ccc3c(c2)OCO3)nc2ncccn12 | 19.5% (inactive) | 27.8% (inactive)
O=C(C1CCCCC1)N1CC(=O)N2CCc3ccccc3C2C1 (stereo unspecified) | 2.25% (inactive) | 10.2% (inactive)
O=C(Nc1ccc2c(c1)B(O)OC2)c1ccccc1C(F)(F)F | 13.5% (inactive) | 20.5% (inactive)
O=C(NCCc1ccn(-c2ccccc2)n1)C1CCCCC1 | 11.5% (inactive) | 6.25% (inactive)
OC[C@H]1O[C@@H](n2c3ccc(Cl)cc3c3c(-c4cc5ccccc5o4)ncnc32)C(O)[C@H]1O (stereo partly specified) | 10.8% (inactive) | 18.8% (inactive)
CC1=NN(c2nc3ccccc3s2)C(=O)C1Cc1cccc2ccccc12 (stereo unspecified) | 17.2% (inactive) | 14.8% (inactive)
O=C(Nc1ccnc(-c2cccnc2)n1)c1cc(C(F)(F)F)cc(C(F)(F)F)c1 | 2.5% (inactive) | 0% (inactive)
Nc1ccc(C(=O)Nc2ccc(-c3nc4ccccc4o3)cc2)cc1 | 5.5% (inactive) | 0% (inactive)
NCCC(O)C(=O)N[C@@H]1C[C@H](N)[C@@H](OC2O[C@H](CN)[C@@H](O)[C@H](O)[C@H]2O)[C@H](O)C1OC1O[C@H](CO)[C@@H](O)[C@H](N)[C@H]1O (stereo partly specified) | 9.25% (inactive) | 1% (inactive)
CC(C)n1nc(-c2cc3c(Cl)cccc3[nH]2)c2c(N)ncnc21 | 15% (inactive) | 16.8% (inactive)
CCc1nc2ccc(Cl)cn2c1C(=O)NCc1ccc(N2CCC(c3ccc(OC(F)(F)F)cc3)CC2)cc1 | 10.2% (inactive) | 2.25% (inactive)
Cc1ccc2nc(C)c(-c3ccn(Cc4ccccc4)n3)n2c1 | 44.8% (inactive) | 36.5% (inactive)
COc1nc2ccc(Br)cc2cc1[C@@H](c1ccccc1)[C@@](O)(CCN(C)C)c1cccc2ccccc12 | 21.5% (inactive) | 17.8% (inactive)
CCCS(=O)(=O)N1CCC(CO)(Cc2ccccc2C(F)(F)F)CC1 | 0% (inactive) | 0% (inactive)
c1ccc(-c2[nH]c3ccccc3c2C(c2ccccn2)N2CCCC2)cc1 (stereo unspecified) | 4.25% (inactive) | 12.2% (inactive)
CCC(Sc1nc2ccccc2o1)C(=O)Nc1nnc(C)s1 (stereo unspecified) | 16% (inactive) | 3.25% (inactive)
COc1cc(NC(=O)Cc2nn(C)c(=O)c3ccccc23)ccc1Cl | 4.5% (inactive) | 0% (inactive)

Compound | growth inhibition [1] | growth inhibition [2]
Cc1cnc(N2CCN[C@@H](Cc3ccccc3)C2)nc1Oc1ccc(-n2ccnc2)cc1 | 2.75% (inactive) | 6.5% (inactive)
CC1CS(=O)(=O)CCN1/N=C/c1ccc([N+](=O)[O-])o1 (stereo unspecified) | 6% (inactive) | 7% (inactive)
O=C(Nc1ccc(N2CCNCC2)nc1)c1oc(-c2ccccc2)nc1C(F)(F)F | 15.2% (inactive) | 13.5% (inactive)
COc1ccc(N(CCc2cccc(C)n2)C(=O)C2CCCCC2)cc1 | 5.75% (inactive) | 0% (inactive)
CCNC(=O)C(C)Nc1nc(-c2cccnc2)nc2sc(C)c(C)c12 (stereo unspecified) | 2.25% (inactive) | 16% (inactive)
Nc1nc2cc(-c3cncc(Oc4ccc(F)cc4)c3)ccc2[nH]1 | 8.5% (inactive) | 18.5% (inactive)
COc1ccc(C2=NCCN2)cc1-c1cn(-c2cccc(C3=NCCN3)c2)nn1 | 12.8% (inactive) | 3% (inactive)
CCCCN(CCCC)c1c(C#N)cc(S(=O)(=O)Nc2ccccc2)cc1C#N | 9.25% (inactive) | 23.8% (inactive)
CC(=O)Oc1ccccc1C(=O)Nc1ncc([N+](=O)[O-])s1 | 3.5% (inactive) | 14% (inactive)
COc1cc(NC(C)CCCN)c2ncccc2c1 (stereo unspecified) | 1% (inactive) | 4.25% (inactive)
O=C(Nc1ccccc1-c1nc2c(C(=O)O)cccc2o1)c1ccccc1 | 1% (inactive) | 0% (inactive)
COc1ccc(-c2nn(C(C)C)c3ncnc(N)c23)cc1OC | 6% (inactive) | 14.2% (inactive)
COc1cccc(OC)c1C(=O)Nc1ccc(Cl)c(-c2nc3ccccc3s2)c1 | 7.75% (inactive) | 0.75% (inactive)
O=C1COCc2ccc(Br)cc2N1Cc1ccc(C(F)(F)F)cc1 | 0% (inactive) | 2.75% (inactive)
COc1ccccc1CNC(=O)c1cc(C2CC2)nc2c1cnn2C(C)C | 27.8% (inactive) | 0% (inactive)
O=C(NCc1cc(Cl)cc(Cl)c1)c1c(C(F)(F)F)nc2ccccn12 | 21.5% (inactive) | 11.2% (inactive)
Cn1ccnc1CNCCS(=O)(=O)c1cccc(Nc2ccc(-c3cccc(F)c3)cn2)c1 | 4.25% (inactive) | 0% (inactive)
CNc1nnc(Sc2cnn(-c3ccccc3)c(=O)c2Cl)s1 | 6% (inactive) | 0% (inactive)
CC(C)(C)n1nc(Cc2cccc3ccccc23)c2c(N)ncnc21 | 11% (inactive) | 0% (inactive)
CCc1ccccc1-n1c(C)cn2c3c(=O)n(C(C(=O)OC)C(C)C)c(=O)n(C)c3nc12 (stereo unspecified) | 15.8% (inactive) | 0% (inactive)
COc1ccc(Cl)cc1NC(=O)CN(C)C(=O)c1cnn(-c2ccccc2)n1 | 14.5% (inactive) | 15.2% (inactive)
C[C@H]1COc2c(N3CCN(C)CC3)c(F)cc3c(=O)c(C(=O)O)cn1c23 | 0% (inactive) | 0% (inactive)
O=C(Nc1ccc(F)c(-c2nc3cc(-c4ccccc4)cnc3[nH]2)c1)N1CCCC1 | 12.5% (inactive) | 7.75% (inactive)
